test system: Plasmodium falciparum NF54; experiment: growth inhibition relative to untreated control; higher = more inhibition; conditions: 1 µM; MM + chorismate end-products (CM screening medium); 72 h
How it was run: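 Growth inhibition was measured by SYBR Green fluorescence, normalised to untreated wells and corrected for background from uninfected erythrocytes. The parasites were P. falciparum NF54 ring stages (1% hematocrit, 1% parasitemia) exposed to single 5 μM or 1 μM doses of test compounds for 72 h at 37 °C, in either minimal RPMI or minimal RPMI containing 2.2 μM folate, 7.3 μM pABA, 7.3 μM pHBA, 111 μM tyrosine, 90 μM phenylalanine and tryptophan.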

Structure (SMILES) | growth inhibition [%]
N#Cc1ccc(-c2ccc(OCC(N)=O)cc2)cc1 | < 0
CNC(=O)C1Cc2ccccc2N1C(=O)Cc1ccc(F)cc1 (stereo unspecified) | 10.9
CCC(Sc1nc2ccccc2o1)C(=O)Nc1nnc(C)s1 (stereo unspecified) | 13.2
CCOc1ccc(OCC(=O)Nc2cc(C)cc(C)c2)cc1 | 24.6
CCn1ncc2c(NC3CCOCC3)c(CNC(=O)c3ccnn3C)c(C)nc21 | 63.5
CN(C(=O)c1cc2c(-c3cncnc3)cccc2[nH]1)c1ccccc1 | 48.7
CCCCCCCCCCCCCCCCOP(=O)([O-])OCC[N+](C)(C)C | 35.9
CO[C@H]1/C=C\O[C@@]2(C)Oc3c(C)c(O)c4c(O)c(/c(=C/NN5CCN(C)CC5)c(O)c4c3C2=O)=N\C(=O)/C(C)=C\C=C/[C@H](C)[C@H](O)[C@@H](C)[C@@H](O)[C@@H](C)[C@H](OC(C)=O)[C@@H]1C | 35.5
c1ccc(C[C@@H]2CN(c3nccc(Oc4ccc(-n5ccnc5)cc4)n3)CCN2)cc1 | 98.3
c1ccc2c(c1)CN(CC1CC1)CC1(CCN(Cc3c[nH]c4cnccc34)CC1)O2 | 99
CCCNC(=O)N1CCC2(CC1)CC(=O)c1cc(C)ccc1O2 | 72.5
O=C1Nc2ccc(Br)cc2C12NCCc1c2[nH]c2ccccc12 (stereo unspecified) | 97.4
N=C(N)Nc1ccc(-c2ccc(-c3ccc(NC(=N)N)cc3Cl)o2)c(Cl)c1 | 96.9
O=S(=O)(c1ccc(Cl)cc1)N1CCN(C(=S)NCc2ccco2)CC1 | 97.7
O=C(c1ccc(F)cc1)N(CCNc1ccccc1)c1ccccc1 | < 0
CS(=O)(=O)Cc1nc2ccccc2oc1=O | < 0
CC1=Nc2ccc(Cl)cc2C(O)(c2ccc(C)cc2)N1CCN1CCCCC1 (stereo unspecified) | 99.9
COc1ccc(OC(C)C(=O)Nc2ccc(Cl)cc2C)cc1 (stereo unspecified) | 30
Cc1ccc2cc(C3NC(=O)c4ccccc4N3)c(Cl)nc2c1 (stereo unspecified) | 86

Structure (SMILES) | growth inhibition [%]
O=C(NCCc1c[nH]c2ccccc12)c1cc2ccccc2oc1=O | 20.7
CCCCc1ccc(NC(=O)Nc2ccc(O[C@H]3CCCC[C@@H]3N(C)c3ccccc3)c(F)c2)cc1 | 17.3
CC(C)n1nc(-c2cc3c(Cl)cccc3[nH]2)c2c(N)ncnc21 | 50.4
CN1CCC(c2cc(-c3ccncc3)c(-c3ccc(F)cc3)[nH]2)CC1 | 72.9
CCOc1ccccc1NC(C)C(=O)Nc1cc(C(F)(F)F)ccc1N1CCOCC1 (stereo unspecified) | 76
Cc1cc(OCC(=O)NCc2ccccc2)c2cc(Br)ccc2n1 | 12.6
Cc1nn2c(=O)c3c([nH]c2c1-c1ccc(Cl)cc1)CCCC3 | < 0
CNC1C(OC2C(OC3C(O)C(O)C(N=C(N)N)C(O)C3N=C(N)N)OC(C)C2(O)C=O)OC(CO)C(O)C1O (stereo unspecified) | 20.4
Cc1cc(NC(=O)c2ccc(Oc3ccc(Cl)cc3O)o2)no1 | 8.1
N#Cc1nc(-c2ccccc2)oc1S(=O)(=O)c1ccc(Cl)cc1 | 43.4
Nc1ccc2ncnc(Nc3ccc(OCc4cccc(F)c4)c(Cl)c3)c2c1 | 61.9
Cc1cc(Nc2ccncc2)n2nc(C)c(-c3ccccc3Cl)c2n1 | 95.7
CC(=O)Nc1ccc(-c2noc(CC3CCCN(Cc4cccc(F)c4C)C3)n2)cc1 (stereo unspecified) | 25.8
O=C(Nc1nc(-c2ccccn2)cs1)c1cncn1-c1ccccc1 | 25.9
Cc1ccc(Oc2ccc(NC(=O)CNc3ccccc3N3CCCC3=O)cc2)cc1 | 85.2
OCCc1ccc(Nc2nccc(-c3nnc4ccccn34)n2)cc1 | 82.3
CCc1nc2ccc(C(=O)NCc3ccc4c(c3)OCO4)cn2c1N(C)Cc1cccs1 | 21.4
COc1ccc(S(=O)(=O)Nc2ccc(CN3CCN(C(=O)c4cccc(C#N)c4)CC3)cc2)cc1 | 0.529
CS(=O)(=O)c1ccccc1C(=O)N(Cc1ccccc1)c1ccccc1 | 35.9

same assay, conditions: 1 µM; minimal medium (MM); 72 h

Structure (SMILES) | growth inhibition [%]
N#Cc1ccc(-c2ccc(OCC(N)=O)cc2)cc1 | 6.45
CNC(=O)C1Cc2ccccc2N1C(=O)Cc1ccc(F)cc1 (stereo unspecified) | < 0
CCC(Sc1nc2ccccc2o1)C(=O)Nc1nnc(C)s1 (stereo unspecified) | 0.545
CCOc1ccc(OCC(=O)Nc2cc(C)cc(C)c2)cc1 | < 0
CCn1ncc2c(NC3CCOCC3)c(CNC(=O)c3ccnn3C)c(C)nc21 | > 100
CN(C(=O)c1cc2c(-c3cncnc3)cccc2[nH]1)c1ccccc1 | 56.4
CCCCCCCCCCCCCCCCOP(=O)([O-])OCC[N+](C)(C)C | 19
CO[C@H]1/C=C\O[C@@]2(C)Oc3c(C)c(O)c4c(O)c(/c(=C/NN5CCN(C)CC5)c(O)c4c3C2=O)=N\C(=O)/C(C)=C\C=C/[C@H](C)[C@H](O)[C@@H](C)[C@@H](O)[C@@H](C)[C@H](OC(C)=O)[C@@H]1C | 38.2
c1ccc(C[C@@H]2CN(c3nccc(Oc4ccc(-n5ccnc5)cc4)n3)CCN2)cc1 | 97.5
c1ccc2c(c1)CN(CC1CC1)CC1(CCN(Cc3c[nH]c4cnccc34)CC1)O2 | 97.8
CCCNC(=O)N1CCC2(CC1)CC(=O)c1cc(C)ccc1O2 | 76.5
O=C1Nc2ccc(Br)cc2C12NCCc1c2[nH]c2ccccc12 (stereo unspecified) | 94.7
N=C(N)Nc1ccc(-c2ccc(-c3ccc(NC(=N)N)cc3Cl)o2)c(Cl)c1 | 95.5
O=S(=O)(c1ccc(Cl)cc1)N1CCN(C(=S)NCc2ccco2)CC1 | 93.6
O=C(c1ccc(F)cc1)N(CCNc1ccccc1)c1ccccc1 | < 0
CS(=O)(=O)Cc1nc2ccccc2oc1=O | < 0
CC1=Nc2ccc(Cl)cc2C(O)(c2ccc(C)cc2)N1CCN1CCCCC1 (stereo unspecified) | > 100
COc1ccc(OC(C)C(=O)Nc2ccc(Cl)cc2C)cc1 (stereo unspecified) | 15.2
Cc1ccc2cc(C3NC(=O)c4ccccc4N3)c(Cl)nc2c1 (stereo unspecified) | 82.6

Structure (SMILES) | growth inhibition [%]
O=C(NCCc1c[nH]c2ccccc12)c1cc2ccccc2oc1=O | 2.31
CCCCc1ccc(NC(=O)Nc2ccc(O[C@H]3CCCC[C@@H]3N(C)c3ccccc3)c(F)c2)cc1 | < 0
CC(C)n1nc(-c2cc3c(Cl)cccc3[nH]2)c2c(N)ncnc21 | 16
CN1CCC(c2cc(-c3ccncc3)c(-c3ccc(F)cc3)[nH]2)CC1 | 72.7
CCOc1ccccc1NC(C)C(=O)Nc1cc(C(F)(F)F)ccc1N1CCOCC1 (stereo unspecified) | 64.5
Cc1cc(OCC(=O)NCc2ccccc2)c2cc(Br)ccc2n1 | 3.05
Cc1nn2c(=O)c3c([nH]c2c1-c1ccc(Cl)cc1)CCCC3 | 22.1
CNC1C(OC2C(OC3C(O)C(O)C(N=C(N)N)C(O)C3N=C(N)N)OC(C)C2(O)C=O)OC(CO)C(O)C1O (stereo unspecified) | 29.2
Cc1cc(NC(=O)c2ccc(Oc3ccc(Cl)cc3O)o2)no1 | 27.1
N#Cc1nc(-c2ccccc2)oc1S(=O)(=O)c1ccc(Cl)cc1 | 49.5
Nc1ccc2ncnc(Nc3ccc(OCc4cccc(F)c4)c(Cl)c3)c2c1 | 24.6
Cc1cc(Nc2ccncc2)n2nc(C)c(-c3ccccc3Cl)c2n1 | 94.2
CC(=O)Nc1ccc(-c2noc(CC3CCCN(Cc4cccc(F)c4C)C3)n2)cc1 (stereo unspecified) | < 0
O=C(Nc1nc(-c2ccccn2)cs1)c1cncn1-c1ccccc1 | 7.24
Cc1ccc(Oc2ccc(NC(=O)CNc3ccccc3N3CCCC3=O)cc2)cc1 | 87.4
OCCc1ccc(Nc2nccc(-c3nnc4ccccn34)n2)cc1 | 80.1
CCc1nc2ccc(C(=O)NCc3ccc4c(c3)OCO4)cn2c1N(C)Cc1cccs1 | < 0
COc1ccc(S(=O)(=O)Nc2ccc(CN3CCN(C(=O)c4cccc(C#N)c4)CC3)cc2)cc1 | < 0
CS(=O)(=O)c1ccccc1C(=O)N(Cc1ccccc1)c1ccccc1 | 7.57

— the supplement of paper PMC6763611
